In PubChem BioAssay (NCATS) one finds Potency and viability (% of DMSO) data, which are given here for 32 molecules.

Values joined by “and” are separate entries in the source; they are usually repeats but may differ in a detail not shown here. Identical values can stand only once. Records with an inconclusive call do not appear. Active and inactive are the calls of the source. The call rests on the fitted dose curve; in most records, active means well fitted curve in the direction sought with a large enough effect; inconclusive means small, poorly fitted or top-dose-only effect, or another doubt; inactive means no such curve, though single readings can be large; an effect the other way counts as inactive or inconclusive.
Potency means the concentration at half of the fitted maximal effect.

A short description of one experiment: Quantitative High-Throughput drug screen in 47 multiple myeloma cell lines against the NCATS MIPE library collection: KMM1_JCRB cell viability assay (AID 1918960). Further: nearly all actives have a fitted effect of over 30% in size. Conditions: KMM1 myeloma viability, CellTiter-Glo ATP luminescence, 48 h; series mostly up to 45.8 µM. A digest of the protocol: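 Myeloma cells, 500 per well, were exposed to MIPE 4.0 drugs by pin transfer for 48 h at 37 °C, 5% CO2. Viability was read as ATP luminescence with CellTiter-Glo, normalised to DMSO-only (100%) and medium-only (0%) wells.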
(In ATP-based viability assays light output follows the ATP content of the culture.)
Consider `O=c1[nH]c(-c2ccc(C(F)(F)F)cc2)nc2c1CSCC2`, for which the Potency entry is “inactive”.

Take `Cn1cnc([N+](=O)[O-])c1Sc1ncnc2nc[nH]c12`: the Potency was 2.96 µM (active).

Turning to `O=C(O)COCCN1CCN(C(c2ccccc2)c2ccc(Cl)cc2)CC1` (stereo not given), the Potency entry was “inactive”.

On to `N=c1nc(N2CCCCC2)cc(N)n1O`, for which the Potency entry is “inactive”.

As for `O=C(NOC[C@H](O)CO)c1ccc(F)c(F)c1Nc1ccc(I)cc1F`, the Potency was 0.0187 µM (active).

Consider `CCCS(=O)(=O)Nc1ccc(F)c(C(=O)c2c[nH]c3ncc(Cl)cc23)c1F`, for which the Potency is 16.6 µM (active).

With `Cc1cc(-c2ccc(CC(=O)Nc3ccc(-c4cccnc4)cc3)cc2)ccn1`, the Potency was 14.8 µM (active).

Consider `CCCc1nn(C)c2c(=O)[nH]c(-c3cc(S(=O)(=O)N4CCN(C)CC4)ccc3OCC)nc12`, for which the Potency result is “inactive”.

Regarding `NC(=O)c1ccc(-c2nc(-c3ccc4c(c3)OCO4)c(-c3ccccn3)[nH]2)cc1`, the Potency was 1.66 µM (active).

As for `Nc1cccc(S(=O)(=O)N2CCCN(S(=O)(=O)c3ccc4c(c3)OCCO4)CC2)c1`, the Potency entry was “inactive”.

For the molecule `c1ccc(-c2nn3c(c2-c2ccnc4cc(OCCN5CCOCC5)ccc24)CCC3)nc1`, the Potency result was “inactive”.

As to `Oc1ccc(C2CNCCc3c2cc(O)c(O)c3Cl)cc1` (stereo not given), the Potency entry was “inactive”.

As to `CCc1cncnc1N1CCN(Cc2nc3ccc(C(F)(F)F)cc3[nH]2)CC1`, the Potency is 2.64 µM (active).

For the molecule `CN(C)c1ccc(Nc2nc(N)n(C(=O)c3c(F)cccc3F)n2)cc1`, the Potency was 11.8 µM (active).

For the molecule `COCC(=O)NCC=Cc1ccc2ncnc(Nc3ccc(Oc4ccc(C)nc4)c(C)c3)c2c1`, the Potency was 8.33 µM (active).

Take `CC(C=CC1=C(C)CCCC1(C)C)=CC=CC(C)=CC(=O)O`: the Potency entry was “inactive”.

Regarding `O=C1CCc2cc(OCCCCc3nnnn3C3CCCCC3)ccc2N1`, the Potency result is “inactive”.

As to `CN(C)c1ccc(C2Nc3ccc4ccccc4c3C3=C2C(=O)CC(C)(C)C3)cc1Br` (stereo not given), the Potency was 4.69 µM (active).

Take `CN1CCN(CCCN2c3ccccc3Sc3ccc(C(F)(F)F)cc32)CC1`: the Potency result is “inactive”.

As for `O=NN(CCCl)C(=O)NCCCl`, the Potency result is “inactive”.

Consider `CC(C)(Sc1ccc(CCN(CCCCC2CCCCC2)C(=O)NC2CCCCC2)cc1)C(=O)O`, for which the Potency result was “inactive”.

Consider `Cc1oncc1C(=O)Nc1ccc(C(F)(F)F)cc1`, for which the Potency entry was “inactive”.

For `CCc1ccc(CCOc2ccc(CC3SC(=O)NC3=O)cc2)nc1` (stereo not given), the Potency entry was “inactive”.

The nature of the next experiment: Quantitative High-Throughput drug screen in 47 multiple myeloma cell lines against the NCATS MIPE library collection: Karpas417_ECACC cell viability assay (AID 1918961). The following applies: Karpas417 myeloma viability, CellTiter-Glo ATP luminescence, 48 h; viability (% of DMSO): at 45.8 µM (top of the series) unless noted. A digest of the protocol: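 Steps: seed 500 cells per well; pin-transfer MIPE 4.0 library; incubate 48 h at 37C, 5% CO2, humidified; add CellTiter-Glo, 5 min room temperature; read luminescence.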
For `Cn1cnc([N+](=O)[O-])c1Sc1ncnc2nc[nH]c12`, the Potency result was “inactive”.

For the molecule `O=C(NOC[C@H](O)CO)c1ccc(F)c(F)c1Nc1ccc(I)cc1F`, the Potency was 0.0469 µM (active).

As to `Cc1cc(-c2ccc(CC(=O)Nc3ccc(-c4cccnc4)cc3)cc2)ccn1`, the Potency is 16.6 µM (active).

Consider `CCCc1nn(C)c2c(=O)[nH]c(-c3cc(S(=O)(=O)N4CCN(C)CC4)ccc3OCC)nc12`, for which the Potency result is “inactive”.

Regarding `CCc1cncnc1N1CCN(Cc2nc3ccc(C(F)(F)F)cc3[nH]2)CC1`, the Potency entry was “inactive”.

`CN(C)c1ccc(Nc2nc(N)n(C(=O)c3c(F)cccc3F)n2)cc1`: the Potency is 1.66 µM (active).

In the case of `COCC(=O)NCC=Cc1ccc2ncnc(Nc3ccc(Oc4ccc(C)nc4)c(C)c3)c2c1`, the Potency is 10.5 µM (active).

For `Fc1ccc(Cl)cc1-c1nc(Nc2ccncc2)c2nccnc2n1`, the Potency entry was “inactive”.

Consider `O=C1CCc2cc(OCCCCc3nnnn3C3CCCCC3)ccc2N1`, for which the viability (% of DMSO) was 113% (active).

For the molecule `CN1CCN(CCCN2c3ccccc3Sc3ccc(C(F)(F)F)cc32)CC1`, the viability (% of DMSO) was 113% (active).

Take `COc1c(Cl)cc2c([nH]c3cnccc32)c1NC(=O)c1cccnc1C`: the Potency was 16.6 µM (active).

A further experiment is described as follows: Quantitative High-Throughput drug screen in 47 multiple myeloma cell lines against the NCATS MIPE library collection: KHM11_PLB cell viability assay (AID 1918962). Further: nearly all actives have a fitted effect of over 35% in size. The following applies: KHM11 myeloma cell viability, CellTiter-Glo ATP luminescence, 48 h; series mostly up to 45.8 µM. The gist of the method:
(§1)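 Luminescent ATP measurement with CellTiter-Glo gives viability, scaled between DMSO-only wells (100%) and media-only wells (0%). Cells, 500 per well, faced library compounds for 48 hours at 37C.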
As to `O=C(O)COCCN1CCN(C(c2ccccc2)c2ccc(Cl)cc2)CC1` (stereo not given), the Potency was 7.43 µM (active).

In the case of `O=C(NOC[C@H](O)CO)c1ccc(F)c(F)c1Nc1ccc(I)cc1F`, the Potency was 0.0132 µM (active).

Regarding `CN(C)c1ccc(Nc2nc(N)n(C(=O)c3c(F)cccc3F)n2)cc1`, the Potency is 20.9 µM (active).

With `CC(C=CC1=C(C)CCCC1(C)C)=CC=CC(C)=CC(=O)O`, the Potency was 5.9 µM (active).

As for `CN1CCN(CCCN2c3ccccc3Sc3ccc(C(F)(F)F)cc32)CC1`, the Potency was 10.5 µM (active).

Regarding `O=NN(CCCl)C(=O)NCCCl`, the Potency result is “inactive”.

With `COc1c(Cl)cc2c([nH]c3cnccc32)c1NC(=O)c1cccnc1C`, the Potency was 2.96 µM (active).

On to `C#Cc1cccc(Nc2ncnc3cc(OCCOC)c(OCCOC)cc23)c1`, for which the Potency is 3.32 µM (active).

Regarding `CCc1ccc(CCOc2ccc(CC3SC(=O)NC3=O)cc2)nc1` (stereo not given), the Potency result was “inactive”.

A short description of a further experiment: Quantitative High-Throughput drug screen in 47 multiple myeloma cell lines against the NCATS MIPE library collection: JIM3_ECACC cell viability assay (AID 1918963; further: nearly all actives have a fitted effect of over 35% in size). The following applies: JIM3 myeloma viability, CellTiter-Glo ATP, 48 h; series mostly up to 45.8 µM. The gist of the method: as §1
On to `O=c1[nH]c(-c2ccc(C(F)(F)F)cc2)nc2c1CSCC2`, for which the Potency result was “inactive”.

Turning to `Cn1cnc([N+](=O)[O-])c1Sc1ncnc2nc[nH]c12`, the Potency was 14.8 µM (active).

`N=c1nc(N2CCCCC2)cc(N)n1O`: the Potency entry is “inactive”.

With `O=C(NOC[C@H](O)CO)c1ccc(F)c(F)c1Nc1ccc(I)cc1F`, the Potency was 0.166 µM (active).

For `CCCS(=O)(=O)Nc1ccc(F)c(C(=O)c2c[nH]c3ncc(Cl)cc23)c1F`, the Potency is 16.6 µM (active).

With `Cc1cc(-c2ccc(CC(=O)Nc3ccc(-c4cccnc4)cc3)cc2)ccn1`, the Potency is 18.7 µM (active).

On to `CCC(=O)N[C@H]1CC[C@H](C(=O)N(C)c2ccc(-c3nc4ccccc4o3)cc2)C1`, for which the Potency is 8.33 µM (active).

Take `NC(=O)c1ccc(-c2nc(-c3ccc4c(c3)OCO4)c(-c3ccccn3)[nH]2)cc1`: the Potency entry is “inactive”.

With `CCN(CC)CCCC(C)Nc1nc(C)cc(Nc2ccc3nc(C)cc(N)c3c2)n1` (stereo not given), the Potency result was “inactive”.

In the case of `COc1ccc(-c2oc3cc(OC)ccc3c2C(=O)c2ccc(C#N)cc2)cc1`, the Potency entry is “inactive”.

On to `CCc1cc(Nc2nccc(-c3c(-c4ccc(OC)c(C(=O)Nc5c(F)cccc5F)c4)nc4ccccn34)n2)c(OC)cc1N1CCC(N2CCN(S(C)(=O)=O)CC2)CC1`, for which the Potency is 18.7 µM (active).

For the molecule `c1ccc(-c2nn3c(c2-c2ccnc4cc(OCCN5CCOCC5)ccc24)CCC3)nc1`, the Potency result was “inactive”.

For `Oc1ccc(C2CNCCc3c2cc(O)c(O)c3Cl)cc1` (stereo not given), the Potency entry was “inactive”.

With `C[C@@H]1CN(Cc2ccc(F)cc2)[C@@H](C)CN1C(=O)c1cc2c(C(=O)C(=O)N(C)C)cn(C)c2cc1Cl`, the Potency was 13.2 µM (active).

On to `CCc1cncnc1N1CCN(Cc2nc3ccc(C(F)(F)F)cc3[nH]2)CC1`, for which the Potency is 20.9 µM (active).

Regarding `CN(C)c1ccc(Nc2nc(N)n(C(=O)c3c(F)cccc3F)n2)cc1`, the Potency is 16.6 µM (active).

With `COCC(=O)NCC=Cc1ccc2ncnc(Nc3ccc(Oc4ccc(C)nc4)c(C)c3)c2c1`, the Potency is 16.6 µM (active).

For the molecule `CC(C=CC1=C(C)CCCC1(C)C)=CC=CC(C)=CC(=O)O`, the Potency is 20.9 µM (active) and 4.69 µM (active).

On to `Fc1ccc(Cl)cc1-c1nc(Nc2ccncc2)c2nccnc2n1`, for which the Potency is 13.2 µM (active).

Take `O=C1CCc2cc(OCCCCc3nnnn3C3CCCCC3)ccc2N1`: the Potency result is “inactive”.

Consider `CN1CCN(CCCN2c3ccccc3Sc3ccc(C(F)(F)F)cc32)CC1`, for which the Potency is 8.33 µM (active).

For the molecule `O=NN(CCCl)C(=O)NCCCl`, the Potency entry was “inactive”.

For the molecule `OCCC#Cc1nc(-c2ccc(F)cc2)c(-c2ccncc2)n1CCCc1ccccc1`, the Potency is 23.5 µM (active).

With `COc1c(Cl)cc2c([nH]c3cnccc32)c1NC(=O)c1cccnc1C`, the Potency result is “inactive”.

In the case of `C#Cc1cccc(Nc2ncnc3cc(OCCOC)c(OCCOC)cc23)c1`, the Potency was 9.35 µM (active).

`CC(C)(Sc1ccc(CCN(CCCCC2CCCCC2)C(=O)NC2CCCCC2)cc1)C(=O)O`: the Potency result was “inactive”.

For the molecule `CCc1ccc(CCOc2ccc(CC3SC(=O)NC3=O)cc2)nc1` (stereo not given), the Potency entry was “inactive”.
